From PubChem
DT40 TDP1 no CPT – qHTS for Inhibitors of human tyrosyl-DNA phosphodiesterase 1 (TDP1): qHTS in cells in absence of CPT; DT40 Tdp1-/- hTDP1 cells, no CPT, ATP luminescence, 48 h; Potency, µM (highest dose often 46.2 µM), without a hit: at the top dose activity change, negative = growth inhibition, hits mostly inhibitors; 420,000 tested, 15% active; AID 686978, 2013; also: potency is read from the fitted curve at half-maximal effect; nearly all actives have a fitted effect of over 55% in size
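Compound effects on proliferation are scored in DT40 Tdp1-/-;hTDP1 cells in the absence of CPT. ATP levels (CellTiter-Glo luminescence) are recorded after a ≥48 hr, 37 °C incubation.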
CtBP-E1A inh – blocks the CtBP interaction with E1A; AlphaScreen GST-E1A/His-CtBP binding, 1536-well; stronger effect = lower value; activity change, % (test concentration not listed); 340,000 tested, 0.49% active; AID 651724; in the data active = activity change below about -65%; inconclusive = mostly about -30% to -63%
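GST-E1A and His-tagged CtBP (125 nM each as 5X stock) were preincubated with pin-transferred compound for 2 h at 37 °C in the dark, then glutathione donor and nickel acceptor beads were added for 1 h before AlphaScreen reading.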
TDP1 inh – blocks human tyrosyl-DNA phosphodiesterase 1. Q9NUW8. recombinant TDP1, AlphaScreen DNA substrate cleavage. Potency, µM (top dose mostly 130 µM), for inactives: at the highest dose activity change, negative = inhibition, most hits filed as inhibitors. 350,000 tested, 0.28% active; also: potency is read from the fitted curve at half-maximal effect; nearly all actives have a fitted effect of over 40% in size
Target sequence (Q9NUW8 whole entry, looked up): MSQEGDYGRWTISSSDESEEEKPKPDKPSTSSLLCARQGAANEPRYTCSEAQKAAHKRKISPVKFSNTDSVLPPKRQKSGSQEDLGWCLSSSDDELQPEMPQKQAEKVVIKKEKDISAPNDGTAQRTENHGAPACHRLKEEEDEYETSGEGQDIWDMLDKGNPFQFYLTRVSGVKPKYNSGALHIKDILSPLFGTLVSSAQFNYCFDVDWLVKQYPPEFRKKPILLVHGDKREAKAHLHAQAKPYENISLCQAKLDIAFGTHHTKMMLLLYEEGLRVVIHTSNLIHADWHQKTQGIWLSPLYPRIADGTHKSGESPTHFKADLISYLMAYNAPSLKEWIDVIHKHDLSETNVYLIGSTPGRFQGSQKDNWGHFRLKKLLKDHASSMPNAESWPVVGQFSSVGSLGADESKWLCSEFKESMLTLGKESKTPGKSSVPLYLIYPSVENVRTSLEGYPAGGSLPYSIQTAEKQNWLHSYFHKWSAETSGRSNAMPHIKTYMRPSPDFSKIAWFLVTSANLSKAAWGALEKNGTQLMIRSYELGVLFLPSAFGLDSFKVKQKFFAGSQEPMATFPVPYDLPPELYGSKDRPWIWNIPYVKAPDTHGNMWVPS
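Enzyme-compound mixtures sat 15 min at room temperature, followed by a 5 min reaction with 15 nM final substrate and 10 min with AlphaScreen beads. Recombinant human Tdp1 was used at 1 nM final.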
DT40 TDP1 CPT – growth inhibition of DT40 Tdp1-/-;hTDP1 cells with camptothecin (screen for TDP1 inhibitors). chicken DT40 Tdp1-/-;hTDP1 cells + 20 nM CPT, ATP luminescence, 48 h. Potency, µM (doses to about 46.2 µM), for inactives: top-dose activity change, negative = growth inhibition, most hits filed as inhibitors. 420,000 tested, 12% active. AID 686979; also: potency is read from the fitted curve at half-maximal effect; nearly all actives have a fitted effect of over 55% in size
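Chicken DT40 Tdp1-/- cells stably complemented with human TDP1 were seeded at 400 cells/well in medium containing 20 nM camptothecin, exposed to pin-transferred compounds, and grown at 37 °C for at least 48 hr. Viability was read as ATP luminescence.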
Six1-Eya2 inh – blocks human Six1 binding to Eya2; Q15475+O00167; AlphaScreen GST-Six1/His-Eya2 binding, biochemical; stronger effect = lower value; activity change, % (no concentration beside the values); 360,000 tested, 0.56% active; AID 651725; in the data active = activity change below about -65%; inconclusive = mostly about -30% to -63%
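AlphaScreen with GST-Six1 and His-Eya2 (5X mix: 250 nM and 500 nM), glutathione donor and nickel acceptor beads; buffer 50 mM Tris pH 8.0, 300 mM NaCl, 1 mM TCEP; 1 h at 37 C in the dark.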
IL1B secr inh – inflammasome signaling inhibition, IL-1 beta readout. THP-1 LPS/ATP IL-1B secretion, AlphaLISA, 16 h; stronger effect = lower value. activity change, % at 57.5 µM. 360,000 tested, 4.7% active. AID 743279; in the data active = activity change below about -50%; inconclusive = mostly about -30% to -49%
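Secreted IL-1B measured by AlphaLISA bead assay after 16 h compound exposure of THP-1 cells; compounds (final up to 57.5 uM) added 1 h before LPS (250 ng/mL) and ATP (1.25 mM) stimulation; lower signal means less secretion.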
Active calls of the source: *; ? = inconclusive; . = not tested or not shown; [ ] = dose if it differs, or a comment. Only some compounds are listed: those with a hit (about 18% of all), similar ones and a draw of the others. Unless noted, calls follow the shape of the dose curve; as a rule, active = well fitted curve in the direction sought with a large enough effect; inconclusive = small, poorly fitted or top-dose-only effect, or another doubt; inactive = no such curve, though single readings can be large; an effect the other way counts as inactive or inconclusive. % is scaled to controls: 0 for no effect and ±100 for the full control effect.

SMILES	DT40 TDP1 no CPT	CtBP-E1A inh	TDP1 inh	DT40 TDP1 CPT	Six1-Eya2 inh	IL1B secr inh
CCCn1c(SCC(=O)c2cc(C)n(-c3ccc4c(c3)OCO4)c2C)n[nH]c1=O	6.5µM*	25	6%	23µM*	-10	9
CCOc1ccc(CNC(=O)c2ccc3c(Cl)c4c(nc3c2)CCCC4)cc1	-68%	.	2%	21µM*	.	.
NC(=S)N/N=C/c1cccc(O)c1O	0.92µM*	-93*	0%	0.58µM*	-80*	59
CCN1CCN(CCCNC(=O)c2cnn(-c3ccccc3)c2C2CCN(C(=O)OC(C)(C)C)CC2)CC1	1%	.	-3%	-10%	.	.
COc1cc(O)c(C(CC(=O)N2CCCCC2)c2cc(OC)c(OC)c(OC)c2)c(OC)c1 (stereo unspecified)	-10%	0	2%	-18%	2	11
C=CCNCc1cc(=O)n2c(-c3ccccc3)csc2n1	3%	1	.	15%	3	34
CCC(=O)N1c2ccccc2C(C)(c2ccccc2)CC1(C)C (stereo unspecified)	-28%	.	.	-16%	.	.
N#C/C(=C\c1ccccc1C(F)(F)F)C(=O)Nc1ccccc1	-12%	10	-1%	-26%	-1	-70*
CCOc1cc(/C=C/c2cc(C(=O)O)c3ccccc3n2)ccc1OC	-17%	9	-4%	4%	-21	25
COC(=O)c1ccc(NC(=O)C(C)Oc2ccccc2)cc1 (stereo unspecified)	?	2	1%	-8%	3	-6
COc1ccc(OC)c(NC(=O)[C@H](Cc2ccccc2)N2Cc3ccccc3C2=O)c1	?	.	10%	?	.	.
Cc1cc(C)cc(OCC(=O)N(Cc2cccs2)C2CCS(=O)(=O)C2)c1 (stereo unspecified)	0%	2	2%	-16%	5	-3
O=C(CSc1cn(CC(=O)N2CCCCCC2)c2ccccc12)Nc1ccccc1F	?	.	8%	?	.	.
Cn1c(=O)n(C)c2cc([N+](=O)[O-])c(N3CCN(C(=O)c4ccc(F)cc4)CC3)cc21	?	.	11%	18µM*	0	30
CC(=O)Nc1ccc(SCC(=O)N(C)CC(=O)Nc2ccccc2Cl)cc1	?	-1	1%	-21%	-13	3
CC(=O)N1CCN(C(=O)c2ccc(S(=O)(=O)Nc3cccc(C(F)(F)F)c3)cc2)CC1	?	5	.	-21%	5	-14
Cc1cc(C)nc(NS(=O)(=O)c2ccc(NS(=O)(=O)c3ccc(C#N)cc3)cc2)n1	-2%	-4	4%	-22%	-16	-1
O=C(NCCc1cccc(Cl)c1)c1cc([N+](=O)[O-])ccc1Cl	-13%	6	2%	3%	-5	-14
COCCN(Cc1cccs1)S(=O)(=O)c1csc(C(N)=O)c1	-29%	.	0%	-1%	4	4
Cc1ccc2c(c1)c1n[nH]c(=S)nc1n2CCc1ccccc1	26µM*	.	.	16µM*	0	17
COc1ccc(Cn2c(-c3ccc(C)cc3)c[n+]3ccccc23)cc1	0.92µM*	2	5%	1µM*	2	0
O=C(Nc1ccc(Oc2cccnc2)cc1)c1cccc([N+](=O)[O-])c1	?	-3	4%	?	-4	-56*
O=C(NC1CCCCC1)c1cccc(OCc2ccccc2)c1	?	-12	3%	?	-1	-74*
Cc1ccc(C(=O)c2c3ccccc3[n+]([O-])n2CCC(=O)O)cc1	-4%	-17	-2%	-13%	5	-1
COc1c(F)c(F)c(C(=O)Nc2ccc(N3CCN(Cc4ccccc4)CC3)cc2)c(F)c1F	11µM*	-20	10%	16µM*	-22	-9
SMILES	DT40 TDP1 no CPT	CtBP-E1A inh	TDP1 inh	DT40 TDP1 CPT	Six1-Eya2 inh	IL1B secr inh
CCc1ccc(-c2nc(CN3CCC(C(=O)NCCc4ccc(Cl)cc4)CC3)c(C)o2)cc1	?	.	3%	-10%	.	.
NC(=O)c1cc2ccc(O)cc2oc1=Nc1ccccc1	?	0	5%	15µM*	9	-19
COc1cc(/C=C2\CC/C(=C\c3cc(OC)c(O)c(OC)c3)C2=O)cc(OC)c1O	5.8µM*	-5	-3%	6.5µM*	-8	-103*
O=C(Nc1ccc(F)cc1)Nc1nnc(Cc2ccccc2)s1	?	6	.	-15%	1	28
CCOC(=O)c1c(-c2ccccc2)csc1NC(=O)c1ccc(S(=O)(=O)N2CC(C)OC(C)C2)cc1 (stereo unspecified)	?	13	1%	-15%	4	17
O=C(OCc1ccc(F)cc1)c1cc(=O)c2ccccc2o1	1%	10	8%	-3%	1	-14
Cn1c(CSCc2ccccc2)n[nH]c1=S	-20%	6	3%	8%	3	6
CN1N/C(=C\c2ccccc2)N=C2C(=O)N(C)C(=O)N=C21	?	.	2%	1.4µM*	.	.
COc1cc(CNCc2ccco2)cc(OC)c1O	11%	0	.	-3%	-1	-11
COCCN(C(=O)c1snc(C(N)=O)c1N)C(C(=O)NC1CCCCC1)c1ccc(N(C)C)cc1 (stereo unspecified)	15µM*	-18	.	-26%	-3	0
CCCCOC(=O)c1cc(C)nc2ccc(Br)cc12	?	26	0%	?	11	0
CSC1=NC(=O)/C(=C/c2ccc(SC)cc2)S1	?	-2	6%	?	-1	?
CCOc1ccc(-c2cc(C(=O)N3CCN(c4cccc(C)c4)C(C)C3)c3ccccc3n2)cc1 (stereo unspecified)	7.3µM*	.	8%	16µM*	.	.
CC(C)(C)c1nn(-c2ccccc2)c2[nH]c(=O)c(CNCc3ccc4c(c3)OCO4)cc12	?	-4	10%	18µM*	-6	42
CCC(=O)Nc1cccc(NC(=O)c2cccc([N+](=O)[O-])c2C)c1	23µM*	-9	5%	?	-9	3
CCOC(=O)c1cc(S(=O)(=O)N2CCN(c3cc(Cl)ccc3C)CC2)[nH]n1	?	.	3%	12µM*	.	.
CCc1cc2c(cc3c(=O)n(CCCC(=O)NCc4ccccc4Cl)nc(CC)n32)s1	23µM*	.	8%	?	.	.
COCCNC(=O)c1onc(CSc2ccc(F)cc2)c1C(=O)NCCOC	-2%	4	7%	2%	2	18
COc1ccc2cc(C(N)=O)c(=Nc3ccccc3)oc2c1	15µM*	-18	0%	?	-4	-24
COc1cccc(CN(C)C(=O)c2cc(S(=O)(=O)NC3CCCCC3)ccc2C)c1OC	-3%	-5	2%	?	2	-23
Cc1cccc(CCNC(=O)c2ccc3c(c2)nc2n3CCCCC2)c1	?	.	5%	21µM*	.	.
